According to PubChem BioAssay (EPA / NIEHS):
Results filed as inconclusive are left out. Activity calls are given as the source filed them. Rule for the calls: active = hit-call score of the fitted dose curve at least 0.9, where 1 is the maximum; inconclusive = response in the unintended direction; inactive = score below 0.9.

Test: ACEA_AR_agonist_AUC_viability: ACEA Biosciences xCELLigence Real-Time Cell Analysis on Androgen Receptor Agonism for Viability (AID 2283775);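 for AC50: viability read 80 hours after compound addition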
Procedure: ACEA_AR_agonist is a cell-based, single-readout assay that uses 22Rv1, a human prostate cancer cell line, with measurements taken at 80 hours after chemical dosing in a 384-well plate, although TO5 and TO6 (mc0.srcf) used a 96-well plate. Differences in plate size can be ignored given data normalization.ACEA_AR_80hr is one of two assay component(s) measured or calculated from the ACEA_AR assay. It is designed to make measurements of real-time cell-growth kinetics, a form of growth reporter, as detected with electrical impedance signals by Real-Time Cell Electrode Sensor (RT-CES) technology.Data from the assay component ACEA_AR_AUC_viability was analyzed in the positive analysis fitting direction relative to DMSO as the negative control and baseline of activity. Using a type of growth reporter, loss-of-signal activity can be used to understand changes in the viability. Furthermore, this assay endpoint can be referred to as a secondary readout, because this assay has produced multiple assay endpoints where this one serves a viability function. To generalize the intended target to other relatable targets, this assay endpoint is annotated to the cell cycle intended target family, where the subfamily is cytotoxicity.
The xCELLigence system Multi-E-Plate stations were used to measure the time-dependent response to chemicals. Each compound was tested in an eight-point, 1:4 serial dilution series starting at a maximum final concentration of 100 uM. A maximum starting concentration of 0.5% DMSO was present in the 100 uM chemical samples and was diluted along with the test article dilution series. The screen was performed in biological duplicate using two separate, 96-well, E-Plates 96 for each dilution series (n = 2). Positive controls (MG132 and testosterone) and a negative control (assay media) were tested in quadruplicate on each testing plate. Then, 0.5% and 0.125% DMSO were tested in duplicates in each plate to serve as solvent controls for the 2 highest concentrations of testing compounds: 100 uM and 25 uM. Reference compounds were tested with 8 concentrations with 1:5 serial dilutions. All screening was carried out by ACEA Biosciences, Inc. (San Diego, CA). 22Rv1 cells purchased from ATCC were maintained in media supplemented with 10% fetal bovine serum (FBS). Before screening, 22Rv1 cells were preconditioned in assay medium. Cells were then detached and seeded in E-Plates 96 in assay medium. After overnight monitoring of growth once every hour, compounds were added to […] cells and remained in the medium until the end of the experiment. Cellular responses were then recorded once every 5 min for the first 5 h, and once every hour for an additional 100 h.

| Compound | AC50 | outcome |
| --- | --- | --- |
| O=C(OCC1CCC2OC2C1)C1CCC2OC2C1 (stereo not given) | 9.05 µM (active) | – |
| OC1CCCC1 | – | inactive |
| O=C1C(N(CO)C(=O)NCO)N(CO)C(=O)N1CO (stereo not given) | – | inactive |
| CC=C1CC2C=CC1C2 (stereo not given) | – | inactive |
| CC(C)(C)c1ccc(OC(=O)c2ccccc2O)cc1 | 0.106 µM (active) | – |
| NC(=O)N=NC(N)=O | – | inactive |
| CC(C)=CCC[C@H](C)CCO | – | inactive |
| C=CC(=O)NC(C)(C)CS(=O)(=O)O | – | inactive |
| CN(C)c1ccc(C(=N)c2ccc(N(C)C)cc2)cc1 | 3.18 µM (active) | – |
| CC(=O)OC(C)C | – | inactive |
| Cc1ccc(C(C)c2ccc(C)c(C)c2)cc1C | – | inactive |
| C1CN(SSN2CCOCC2)CCO1 | – | inactive |
| Cc1cc(C)c(C(=O)O)c(C)c1 | – | inactive |
| Oc1ccc(Cl)cc1Cc1cc(Cl)ccc1O | 11.5 µM (active) | – |
| O=C(c1ccccc1)C1CCC1 | – | inactive |
| CCCCC(CC)CCC(CC(C)C)OS(=O)(=O)O (stereo not given) | 4.29 µM (active) | – |
| c1ccc2c(c1)ccc1cc3c(ccc4ccccc43)cc12 | 0.341 µM (active) | – |
| O=c1cc(-c2ccccc2)oc2ccccc12 | – | inactive |
| C=C[Si](C)(C)O[Si](C)(C)C=C | – | inactive |
| CN(C)c1ccc(N=Nc2ccccc2C(=O)O)cc1 | 6.64 µM (active) | – |

| Compound | AC50 | outcome |
| --- | --- | --- |
| C=C1C2CCC(C2)C1(C)C (stereo not given) | – | inactive |
| OC1CCCCCCCCCCC1 | – | inactive |
| CC(C)c1ccc2c(C(C)C)cc(C(C)C)c(S(=O)(=O)O)c2c1 | – | inactive |
| CCCCCCCCCCCCCOP(=O)(O)O | – | inactive |
| Cc1ccc(C(C)(C)C)cc1 | – | inactive |
| CCCCCCCC/C=C\CCCCCCCC(=O)O | – | inactive |
| CC1=CC[C@H]2C[C@@H]1C2(C)C | – | inactive |
| O=C(C(Cl)Cl)N1CCOC12CCCCC2 | 9.81 µM (active) | – |
| CCN(CCC#N)c1ccc(N=Nc2c(Cl)cc([N+](=O)[O-])cc2Cl)cc1 | 3.43 µM (active) | – |
| C1=Cc2ccccc2C1 | – | inactive |
| CCCCCCCCO[C@@H]1O[C@H](CO)[C@@H](O)[C@H](O)[C@H]1O | – | inactive |
| CC1=NN(c2cc(S(=O)(=O)O)ccc2Cl)C(=O)C1N=Nc1ccccc1 (stereo not given) | – | inactive |
| c1c[nH]cn1 | – | inactive |
| CC(C)(C)c1ccc(-c2ccc(C(C)(C)C)cc2)cc1 | – | inactive |
| O=C(O)CCCC[C@@H]1SC[C@@H]2NC(=O)N[C@@H]21 | – | inactive |
| CCCCCCCC/C=C\CCCCCCCC(=O)OCCO | – | inactive |
| CCCCC/C=C\C/C=C\CCCCCCCC(=O)OC | – | inactive |
| CCCCCCCC[N+](C)(CCCCCCCC)CCCCCCCC | 1.03 µM (active) | – |
| CCCCOCCOC(=O)COc1nc(Cl)c(Cl)cc1Cl | – | inactive |
| CCO[Si](C)(OCC)OCC | – | inactive |
